Several values for one entry are separate records, joined by “and”; a condition that tells them apart may be missing. Identical values can stand only once. Inconclusive results are not listed. Where a call stands in place of a potency, no number is given. Activity calls are given as the source filed them. Calls follow the shape of the full dose curve.
Experiment: Cytotoxicity counterscreen for inhibitors of SARS-CoV-2 cell entry (AID 1645845); also: nearly all actives have a fitted effect of over 50% in size
Details: cell viability (SARS-CoV-2 entry assay cells); series mostly up to 57.1 µM; activity change, negative = cytotoxicity: at the top concentration
Summary of the method: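 Counterscreen run in the same HEK293-ACE2 line as the pseudotyped-particle entry assay, without particles. Viability after 48 h at 37 C was read as ATP luminescence, scaled between cell-containing and cell-free wells.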

Row | Compound | activity change, negative = cytotoxicity | outcome | Potency
1 | C=C1C[C@H]2[C@@H]3C=C(C)C4=CC(=O)CC[C@]4(C)[C@H]3CC[C@]2(C)[C@@]1(OC(C)=O)C(C)=O | -10.7% (inactive) |  | 
2 | Cc1cccc(N(C)C(=S)Oc2ccc3c(c2)C2CCC3C2)c1 (stereo unspecified) | -3.24% (inactive) |  | 
3 | Cc1ccc(C(C)OC(=O)C2(C)CCC(C(=O)O)C2(C)C)cc1 (stereo unspecified) |  | inactive | 
4 | O=c1cc(CO)occ1O | 3.48% (inactive) |  | 
5 | C[C@@H]1C[C@H]2[C@@H]3CCC4=CC(=O)C=C[C@]4(C)[C@@]3(Cl)[C@@H](O)C[C@]2(C)[C@@]1(OC(=O)c1ccco1)C(=O)CCl |  |  | inactive
6 | CCOc1ccc2nc(S(N)(=O)=O)sc2c1 |  | inactive | 
7 | CCN(CC)C(=O)N1CCN(C)CC1 |  | inactive | 
8 | c1ccc(CN(CC2=NCCN2)c2ccccc2)cc1 |  | inactive | 
9 | COC(=O)C1=C(C)NC(COC(N)=O)=C(C(=O)OC(C)C)C1c1cccc(Cl)c1Cl (stereo unspecified) | -16.2% (inactive) |  | 
10 | CN(C)[C@@H]1C(=O)C(C(=O)NCN2CCCC2)=C(O)[C@@]2(O)C(=O)C3=C(O)c4c(O)cccc4[C@@](C)(O)C3C[C@@H]12 (stereo partly specified) | -11.6% (inactive) |  | 
11 | COc1ccc(CN(CCN(C)C)c2ccccn2)cc1 |  | inactive | 
12 | CC(C)c1cc2c(cc1S(=O)(=O)O)[C@@]1(C)CCC[C@@](C)(C(=O)O)[C@@H]1CC2 |  | inactive | 
13 | CCOC(=O)[C@H](CCc1ccccc1)N[C@@H](C)C(=O)N1C(=O)N(C)C[C@H]1C(=O)O |  | inactive | 
14 | CCCOc1ccc(C(=O)OCCN(CC)CC)cc1N |  |  | inactive
15 | Cn1cnc2c1c(=O)[nH]c(=O)n2C |  |  | inactive
16 | CCOc1c(N2CCOCC2)cnn(C)c1=O | 4.62% (inactive) |  | 
17 | CCOC(=O)C1=C(C)NC(C)=C(C(=O)OCC)C1c1ccccc1/C=C/C(=O)OC(C)(C)C | -7.54% (inactive) |  | 
18 | O=C1c2cccc(O)c2C(=O)c2c(O)cccc21 | 1.7% (inactive) |  | 
19 | O=C(O)CCc1nc(-c2ccccc2)c(-c2ccccc2)o1 |  | inactive | 

Row | Compound | activity change, negative = cytotoxicity | outcome | Potency
20 | NCCc1ccc(O)c(O)c1 |  |  | inactive
21 | C=CC[N+]1([C@H]2C[C@H]3[C@@H]4CC[C@H]5C[C@H](OC(C)=O)[C@@H](N6CCCCC6)C[C@]5(C)[C@H]4CC[C@]3(C)[C@H]2OC(=O)CC)CCCCC1 | -10.4% (inactive) |  | 
22 | COc1ccnc2c1CCCCC2S(=O)c1nc2ccccc2[nH]1 (stereo unspecified) |  | inactive | 
23 | CNC1CCCN(c2c(F)cc3c(=O)c(C(=O)O)cn(C4CC4)c3c2OC)C1 (stereo unspecified) |  |  | inactive
24 | CCCCOc1ccc(OCCCN2CCOCC2)cc1 | -3.78% (inactive) |  | 
25 | CC(=O)N[C@H]1[C@H]([C@H](O)[C@H](O)CO)OC(C(=O)O)=C[C@@H]1N=C(N)N | 0.225% (inactive) |  | 
26 | C[C@H]1COc2c(C3(N)CC3)c(F)cc3c(=O)c(C(=O)O)cn1c23 |  | inactive | 
27 | Cc1cccc(N(C)C(=S)Oc2ccc3ccccc3c2)c1 |  |  | inactive
28 | CC[N+](CC)(CC(=O)Nc1c(C)cccc1C)Cc1ccccc1 |  |  | inactive
29 | CC(C)(C)C(=O)OCOC(=O)[C@@H]1N2C(=O)[C@@H](NC(=O)[C@H](N)c3ccccc3)[C@H]2SC1(C)C | 0.793% (inactive) |  | 
30 | O=C1OC2(c3ccc(O)cc3Oc3cc(O)ccc32)c2ccccc21 | 4.87% (inactive) |  | 
31 | Cc1[nH]c(=O)c(C#N)cc1-c1ccc2nccn2c1 | -2.95% (inactive) |  | 
32 | CCOC(=O)OCC/C(SC(=O)OCC)=C(\C)N(C=O)Cc1cnc(C)nc1N | -0.2% (inactive) |  | 
33 | CCc1oc2ccccc2c1C(=O)c1cc(Br)c(O)c(Br)c1 |  | inactive | 
34 | CC(C)NCC(O)COc1ccc(COCCOC(C)C)cc1 (stereo unspecified) |  | inactive | 
35 | NS(=O)(=O)c1cc2c(cc1Cl)NC(CSCc1ccccc1)=NS2(=O)=O | 0.998% (inactive) |  | 
36 | Nc1ccc(N=Nc2ccccc2)c(N)n1 |  | inactive | 
37 | CCC(=O)O[C@]1(C(=O)SCF)[C@H](C)C[C@H]2[C@@H]3C[C@H](F)C4=CC(=O)C=C[C@]4(C)[C@@]3(F)[C@@H](O)C[C@@]21C |  |  | inactive
38 | COc1nc(C)nc(Cl)c1NC1=NCCN1 |  | inactive | 

Experiment: Primary qHTS to identify inhibitors of SARS-CoV-2 cell entry (AID 1645846); also: nearly all actives have a fitted effect of over 45% in size; also: potency is read from the fitted curve at half-maximal effect
Details: SARS-CoV-2 pseudovirus cell entry assay, luminescence; activity change, negative = inhibition: at 57.1 µM (top of the series) unless noted; series mostly up to 57.1 µM
Summary of the method: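 HEK293-ACE2 (Expi293F, stable hACE2), 1500 cells/well, o/n 37C; cpd 23 nL pin, 1 h; MLV-PP w/ SARS-CoV-2-S (Wuhan-Hu-1, Δ19 C-term); 48 h 37C; Bright-Glo luminescence; normalized vs S-PP and bald PP.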

Row | Compound | activity change, negative = inhibition | outcome | Potency
39 | C=C1C[C@H]2[C@@H]3C=C(C)C4=CC(=O)CC[C@]4(C)[C@H]3CC[C@]2(C)[C@@]1(OC(C)=O)C(C)=O | 2.39% |  | 
40 | Cc1cccc(N(C)C(=S)Oc2ccc3c(c2)C2CCC3C2)c1 (stereo unspecified) |  | inactive | 
41 | Cc1ccc(C(C)OC(=O)C2(C)CCC(C(=O)O)C2(C)C)cc1 (stereo unspecified) | -10.3% |  | 
42 | O=c1cc(CO)occ1O |  | inactive | 
43 | C[C@@H]1C[C@H]2[C@@H]3CCC4=CC(=O)C=C[C@]4(C)[C@@]3(Cl)[C@@H](O)C[C@]2(C)[C@@]1(OC(=O)c1ccco1)C(=O)CCl | -22.6% |  | 
44 | CCOc1ccc2nc(S(N)(=O)=O)sc2c1 |  | inactive | 
45 | CCN(CC)C(=O)N1CCN(C)CC1 | -24.4% |  | 
46 | c1ccc(CN(CC2=NCCN2)c2ccccc2)cc1 |  | inactive | 
47 | COC(=O)C1=C(C)NC(COC(N)=O)=C(C(=O)OC(C)C)C1c1cccc(Cl)c1Cl (stereo unspecified) | -3.4% |  | 
48 | CN(C)[C@@H]1C(=O)C(C(=O)NCN2CCCC2)=C(O)[C@@]2(O)C(=O)C3=C(O)c4c(O)cccc4[C@@](C)(O)C3C[C@@H]12 (stereo partly specified) |  | inactive | 
49 | COc1ccc(CN(CCN(C)C)c2ccccn2)cc1 | -6.08% |  | 
50 | CC(C)c1cc2c(cc1S(=O)(=O)O)[C@@]1(C)CCC[C@@](C)(C(=O)O)[C@@H]1CC2 | -22.9% |  | 
51 | CCOC(=O)[C@H](CCc1ccccc1)N[C@@H](C)C(=O)N1C(=O)N(C)C[C@H]1C(=O)O | -10.6% |  | 
52 | CCCOc1ccc(C(=O)OCCN(CC)CC)cc1N | 2.8% and -24.9% |  | 
53 | Cn1cnc2c1c(=O)[nH]c(=O)n2C |  |  | inactive
54 | CCOc1c(N2CCOCC2)cnn(C)c1=O |  | inactive | 
55 | CCOC(=O)C1=C(C)NC(C)=C(C(=O)OCC)C1c1ccccc1/C=C/C(=O)OC(C)(C)C |  |  | 25.1 µM (active)
56 | O=C1c2cccc(O)c2C(=O)c2c(O)cccc21 |  | inactive | 
57 | O=C(O)CCc1nc(-c2ccccc2)c(-c2ccccc2)o1 | 2.68% |  | 

Row | Compound | activity change, negative = inhibition | outcome | Potency
58 | NCCc1ccc(O)c(O)c1 | -18% and -6.68% |  | 
59 | C=CC[N+]1([C@H]2C[C@H]3[C@@H]4CC[C@H]5C[C@H](OC(C)=O)[C@@H](N6CCCCC6)C[C@]5(C)[C@H]4CC[C@]3(C)[C@H]2OC(=O)CC)CCCCC1 |  | inactive | 
60 | COc1ccnc2c1CCCCC2S(=O)c1nc2ccccc2[nH]1 (stereo unspecified) | -18.8% |  | 
61 | CNC1CCCN(c2c(F)cc3c(=O)c(C(=O)O)cn(C4CC4)c3c2OC)C1 (stereo unspecified) | -27.9% and -16.1% |  | 
62 | CCCCOc1ccc(OCCCN2CCOCC2)cc1 |  | inactive | 
63 | CC(=O)N[C@H]1[C@H]([C@H](O)[C@H](O)CO)OC(C(=O)O)=C[C@@H]1N=C(N)N | -0.176% |  | 
64 | C[C@H]1COc2c(C3(N)CC3)c(F)cc3c(=O)c(C(=O)O)cn1c23 | -12.8% |  | 
65 | Cc1cccc(N(C)C(=S)Oc2ccc3ccccc3c2)c1 | -10.5% and -29.1% |  | 
66 | CC[N+](CC)(CC(=O)Nc1c(C)cccc1C)Cc1ccccc1 |  | inactive | 
67 | CC(C)(C)C(=O)OCOC(=O)[C@@H]1N2C(=O)[C@@H](NC(=O)[C@H](N)c3ccccc3)[C@H]2SC1(C)C | -12.4% |  | 
68 | O=C1OC2(c3ccc(O)cc3Oc3cc(O)ccc32)c2ccccc21 |  | inactive | 
69 | Cc1[nH]c(=O)c(C#N)cc1-c1ccc2nccn2c1 |  | inactive | 
70 | CCOC(=O)OCC/C(SC(=O)OCC)=C(\C)N(C=O)Cc1cnc(C)nc1N |  | inactive | 
71 | CCc1oc2ccccc2c1C(=O)c1cc(Br)c(O)c(Br)c1 | -14% |  | 
72 | CC(C)NCC(O)COc1ccc(COCCOC(C)C)cc1 (stereo unspecified) |  | inactive | 
73 | NS(=O)(=O)c1cc2c(cc1Cl)NC(CSCc1ccccc1)=NS2(=O)=O | -3.7% |  | 
74 | Nc1ccc(N=Nc2ccccc2)c(N)n1 |  | inactive | 
75 | CCC(=O)O[C@]1(C(=O)SCF)[C@H](C)C[C@H]2[C@@H]3C[C@H](F)C4=CC(=O)C=C[C@]4(C)[C@@]3(F)[C@@H](O)C[C@@]21C |  |  | inactive
76 | COc1nc(C)nc(Cl)c1NC1=NCCN1 |  | inactive | 

Source: PubChem BioAssay (NCATS)
